Laboratory results as given in PubChem BioAssay (NCI).
This is part of a sample that, as a whole, favours compounds with a hit. Of some 79,000 tested, about 15% had one in any assay. Rule as the data show it: active = growth inhibition above about 70%; inactive = the rest.

Key:
[1] = NCI Yeast Anticancer Drug Screen. Data for the rad50 strain (AID 155);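 also: 0% = growth of vehicle-only cultures of the same strain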; details: S. cerevisiae rad50 strain growth inhibition; at 50.0 µM; hits give high values
Procedure, shortened: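 Relative growth inhibition (compound vs vehicle) was measured in yeast with a defined repair-gene alteration.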

[2] = NCI Yeast Anticancer Drug Screen. Data for the mec2-1 strain (AID 157); details: S. cerevisiae mec2-1 strain, at 50.0 µM, hits give high values
Procedure, shortened: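 Using mec2-1 yeast: add compound, measure growth, express inhibition versus vehicle-treated cultures.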

[3] = NCI Yeast Anticancer Drug Screen. Data for the sgs1 mgt1 strain (AID 161);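 also: 0% = growth of cultures given vehicle only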; details: S. cerevisiae sgs1 mgt1 strain, at 50.0 µM, hits give high values
Procedure, shortened: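 This yeast growth screen uses a strain with defined DNA-repair lesions; compound-treated growth is compared with vehicle-treated growth.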

[4] = NCI Yeast Anticancer Drug Screen. Data for the cln2 rad14 strain (AID 165);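 also: 0% = growth equal to vehicle treated cultures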; details: S. cerevisiae cln2 rad14 strain, at 50.0 µM, hits give high values
Procedure, shortened: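 Yeast strain cln2 rad14, bearing defects in cell cycle control and DNA repair, serves as the test system; values reflect growth inhibition compared with vehicle.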

[5] = NCI Yeast Anticancer Drug Screen. Data for the bub3 strain (AID 167); details: S. cerevisiae bub3 mutant strain, at 50.0 µM, hits give high values
Procedure, shortened: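 Screening used yeast with an engineered genetic alteration affecting cell cycle control. Compound-exposed cultures were compared with vehicle cultures, and reduced growth was taken as inhibition.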

[6] = NCI Yeast Anticancer Drug Screen. Data for the mlh1 rad18 strain (AID 175); details: S. cerevisiae mlh1 rad18 strain growth inhibition; at 50.0 µM; hits give high values
Procedure, shortened: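 Steps: expose repair-defective yeast to compound; measure growth; express inhibition against vehicle-treated controls.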

Measured: growth inhibition

COc1ccc2c3c1OC1C(O)C=CC4C(C2)N(N=O)CCC341 (centres undefined)
inactive: [1] -3.2% | [2] 9.6% | [3] -4.2% | [4] 11.5% | [5] 5.25% | [6] 21.7%

CCOC(=O)c1c(SC)nc(-c2ccc(Cl)cc2)sc1=N
inactive: [1] 18.4% | [2] 19.6% | [3] 24.8% | [4] 25.9% | [5] 28.1% | [6] -19.7%

O=C(Nc1c(Cl)cc([N+](=O)[O-])cc1Cl)C(=O)C1C(=O)NC(=S)NC1=O
inactive: [1] 11.9% | [2] -28.4% | [3] -12.1% | [4] 7.65% | [5] 10.6% | [6] -5.9%

O=[N+]([O-])c1cccc(C(Cl)Cl)c1
inactive: [1] 30.5% | [2] -4.7% | [3] 22.4% | [4] 22.1% | [5] 12.1% | [6] -2.25%

CC(C)(C)N1COC2CCCCC21 (centres undefined)
inactive: [1] 17.4% | [2] -3.2% | [3] 4.65% | [4] -4.25% | [5] 16.4% | [6] 14.6%

CCOP(=O)(OCC)/C(C#N)=C/c1ccco1
inactive: [1] -2.55% | [2] -25.4% | [3] -9.65% | [4] 21.8% | [5] -16.5% | [6] -21.8%

CCCCC[CH2][Sn](=[O])[CH2]CCCCC
inactive: [1] 8.25% | [2] 3.35% | [3] -9.4% | [4] -24.6% | [5] 6.8% | [6] -11.4%

CN1CCc2cc3c(cc2[C@H]1[C@@H]1OC(=O)c2c1ccc1c2OCO1)OCO3
inactive: [1] -11.4% | [2] -38.5% | [3] -26% | [4] -0.25% | [5] -29.1% | [6] -41%

Cc1nnc(NC2=NCCO2)s1
inactive: [1] -4.2% | [2] -5.5% | [3] -1.6% | [4] -28.1% | [5] -14.2% | [6] -4%

Brc1ccc(Oc2ccc(Br)cc2Br)c(Br)c1
inactive: [1] 13.9% | [2] -21.5% | [3] 8.2% | [4] 2% | [5] 21.6% | [6] 32.4%

O=NN1CCCS1(=O)=O
inactive: [1] 21.2% | [2] 17.9% | [3] 15.8% | [4] 14.3% | [5] 3.95% | [6] 18.8%

CN1C(=O)c2ccccc2NC(=O)C12OC2c1ccccc1 (centres undefined)
inactive: [1] -0.1% | [2] 18% | [3] 11.3% | [4] 10.2% | [5] 18.2% | [6] 8.15%

CCCCCCCCCCC(O)[C@H]1CCC(C2CC[C@H]([C@H](O)CCCCCCCCCCC(O)CC3=CC(C)OC3=O)O2)O1 (some centres undefined)
inactive: [1] 2.15% | [2] -5.15% | [3] -13.3% | [4] -10.7% | [5] 0.85% | [6] 5.2%

CC1(Cl)C(=O)NC(=O)NC1O (centres undefined)
inactive: [1] 4.45% | [2] 2.5% | [3] 12.2% | [4] 20.4% | [5] 0.1% | [6] 19.1%

C[N+]12CCC34C5=CC(=O)C(=O)C=C5[N+]5(C)C(=O)CC6OCC=C(C1)C(CC32)C6C45 (centres undefined)
inactive: [1] -2% | [2] -22.1% | [3] 4.65% | [4] 10.9% | [5] 11.7% | [6] 0.7%

CC1(C)N(C(=S)Nc2ccccc2)C1(C)C
inactive: [1] 6.45% | [2] 1.3% | [3] 5.25% | [4] -26.2% | [5] -5.2% | [6] 5.8%

O=[N+]([O-])C1(Cl)CCC(Cl)([N+](=O)[O-])CC1 (centres undefined)
inactive: [1] 5.85% | [2] -6.2% | [3] -2.1% | [4] -23.4% | [5] -14.6% | [6] -18.3%

O=NNc1cncc(NN=O)n1
inactive: [1] -37.9% | [2] 1.1% | [3] -2.8% | [4] -14.9% | [5] -4.95% | [6] 3.75%

CCOC(=O)C(Cc1c[nH]c2ccccc12)NC(=O)/C=C/N(CCCl)CCCl (centres undefined)
inactive: [1] 9.25% | [2] 9.95% | [3] 17% | [4] 0.25% | [5] -14.5% | [6] 22.2%

CC1(C)OCC(CO)(Nc2nc(N3CC3)nc(N3CC3)n2)CO1
inactive: [1] -12.6% | [2] 2.9% | [3] 3.3% | [4] -38% | [5] 5.6% | [6] -2.8%

CC(=O)[C-](Br)C(C)=O.CC(=O)[C-](Br)C(C)=O.CC(=O)[C-](Br)C(C)=O.[Ru+3]
inactive: [1] 1.05% | [2] 1% | [3] -15.9% | [4] -15.1% | [5] 17.8% | [6] 14.5%

CCOP(=O)(OCC)OP(=O)(OCC)OCC
inactive: [1] -9.35% | [2] -29.6% | [3] -42.7% | [4] -10.1% | [5] -49.4% | [6] -13.4%

O=[As](c1ccccc1)(c1ccccc1)c1ccc(Br)cc1
inactive: [1] 31.1% | [2] 1.25% | [3] 12.2% | [4] 5.1% | [5] 6.2% | [6] 4.7%

CCOP(=O)(OCC)/C(C#N)=C/c1ccc(OC)cc1
inactive: [1] 2.9% | [2] -1.8% | [3] -11.4% | [4] 11.7% | [5] 11.1% | [6] -1.05%

O=C1CCCN1CC#CCN1C[C@@H]2C3CCC(C3)[C@@H]2C1
inactive: [1] -2.8% | [2] -8.5% | [3] 6.25% | [4] 29.4% | [5] 17% | [6] 27.6%

O=[N+]([O-])c1cc([As](=O)(O)O)ccc1S(=O)(=O)O
inactive: [1] -0.6% | [2] 7.65% | [3] 7% | [4] -3% | [5] 9.2% | [6] 2.2%

CSC(=S)N(C)c1nc(=[N+](C)C)ss1
inactive: [1] -12.8% | [2] -1.2% | [3] -9.8% | [4] -32.4% | [5] -2.25% | [6] 27.3%

O=C(/C=C/c1ccccc1)CCC1C(=O)NC(=S)NC1=O
inactive: [1] -4.05% | [2] 3.35% | [3] 27.2% | [4] 0.4% | [5] -17.1% | [6] -34.5%

O=c1oc2cc(O)ccc2c(O)c1C(c1ccc2ccccc2c1)c1c(O)c2ccc(O)cc2oc1=O
inactive: [1] 8.65% | [2] 31.2% | [3] 36.7% | [4] 35.8% | [5] 17.2% | [6] -17.4%

C/C=C1/CN2C3C[C@H]1C(CO)(C(=O)OC)[C@H]2Cc1c3n(C)c2ccccc12 (some centres undefined)
inactive: [1] -1.2% | [2] -4.35% | [3] 16.7% | [4] -0.1% | [5] 7% | [6] -8.9%

C[C@]12CC[C@H](O[C@@H]3O[C@H](CO[C@@H]4O[C@H](CO)[C@@H](O)[C@H](O)[C@H]4O)[C@@H](O)[C@H](O)[C@H]3O)C[C@@H]1CC[C@@H]1[C@@H]2CC[C@]2(C)[C@@H](C3=CC(=O)OC3)CC[C@]12O
inactive: [1] -7.75% | [2] -13.6% | [3] -1.85% | [4] -0.85% | [5] -1.95% | [6] 8.85%

COC(=O)COC1CC[CH-]CC1.[Cl-].[Cl-].[Cl-].[Cl-].[Cl-].[Sb+5].c1ccncc1
inactive: [1] 20.8% | [2] 7.8% | [3] 18.7% | [4] 17.6% | [5] 4.75% | [6] 12.8%

CCC1(CC)C(=O)NC(=NCCCC(N)C(=O)O)NC1=O (centres undefined)
inactive: [1] 8.75% | [2] -3.05% | [3] 8.15% | [4] 11.4% | [5] 23.6% | [6] 7.4%

CC1(C)COP(=S)(SCCC#N)OC1
inactive: [1] -38.8% | [2] -7.1% | [3] 0.95% | [4] -29.4% | [5] 12.8% | [6] -0.55%

COc1ccc2c3c1OC1C(OC)(OC)CC4(C=C2)CN(C)CCC314 (centres undefined)
inactive: [1] -31% | [2] -22.4% | [3] -20.4% | [4] -11.4% | [5] -23.9% | [6] -11.8%

COc1cc2c(cc1OC)C(c1ccc(O)c(O)c1)CNC2 (centres undefined)
inactive: [1] -27.8% | [2] -7.9% | [3] -31.1% | [4] -10.1% | [5] -21.1% | [6] -5.3%

CC(C)=CCC1=C(OOC2=C(CC=C(C)C)C(=O)c3ccccc3C2=O)C(=O)c2ccccc2C1=O
inactive: [1] 36.8% | [2] 23.8% | [3] 43% | [4] 11.1% | [5] 5.05% | [6] 5.7%

C=C1C(=O)OC2/C=C(\C)CC/C=C(/C)CC(OC(=O)/C(=C/CO)CO)C12 (centres undefined)
inactive: [1] 6.3% | [2] -11.6% | [3] 14.7% | [4] 13% | [5] -6% | [6] -54.7%

C=C[C](=C)[Pb]([CH2]C)([CH2]C)[CH2]C
inactive: [1] -7.3% | [2] 4.75% | [3] -10.5% | [4] 13.7% | [5] -10.6% | [6] 5.5%
